High-throughput results (PubChem)
Pf Dd2 inh – Plasmodium falciparum Dd2 growth inhibition. Potency, µM (titrated, usually from 28.9 µM), for the others: top-dose activity, negative = inhibition, usual class: inhibitors. 4.3% of 120,000 active. P. falciparum Dd2 growth, SYBR Green, 72 h; active = well fitted inhibition curve with a large enough effect;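 note: plate controls were DMSO vehicle for no effect and reference drug for full effect; nearly all actives have a fitted effect of over 65% in size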
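Infected erythrocytes (Dd2, 0.3% parasitemia, 2.5% hematocrit final) are added to compound in RPMI-1640/Albumax II medium, grown 72 h at 37C in low oxygen, then lysed with saponin/Triton-X containing SYBR Green and read by fluorescence.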
* = called active by the depositor; i = inactive; [ ] = another dose, or the depositor's remark. Many of the other results were omitted from the sample, so hits are more common in it than they were. Potency is the fitted concentration of half-maximal effect.

SMILES	Pf Dd2 inh
Cc1cnc(-c2ccccc2)n1C1CCCN(C(=O)c2ccnn2C)C1 (configuration not stated)	-29%
O=C(NCc1ccco1)N1C[C@@H]2CN(C(=O)C3CC3)C[C@]2(C(=O)O)C1	2%
CCOC(=O)c1cnc2ccc(OC(F)(F)F)cc2c1Nc1ccccc1C(=O)O	10µM*
Cn1nc(C2CCNC2)c2c(C(=O)NCc3ccc(F)cc3)cc(C3CC3)nc21 (configuration not stated)	-23%
O=C(O)C1(Oc2ccccc2F)CCN(Cc2ccc(CO)o2)CC1	-13%
CCc1ccc(CN2CCc3nc(N4CCN(c5ccccc5F)CC4)ncc3C2)cc1	8.9µM*
COc1cc(CN2CCc3nc(N4CCN(c5ccccc5F)CC4)ncc3C2)ccc1OC(C)C	-13%
CC(=O)N1CCN(C(=O)c2cccnc2)C[C@H]1C(=O)N[C@@H](CC1CCCCC1)C(N)=O	-6%[44.1 µM]
Cc1cc(C(=O)N2CCC3(CC2)CC(N(C(=O)c2ccccc2)C2CC2)CCO3)n(C)n1 (configuration not stated)	-24%
CCOc1ccc(C(=O)Nc2ccc3nc(SCC(=O)N(C)c4ccccc4)sc3c2)cc1	8.9µM*
COc1ccc(C(=O)N2CCC(C(=O)N3CCCCCCNC(=O)CC3)CC2)cc1F	-9%
CN(CCC(N)=O)C(=O)C1CCCN1S(=O)(=O)c1ccc(F)cc1 (configuration not stated)	23%
O=C(Cc1ccc(N(Cc2ccc(F)cc2)C(=O)c2ccco2)cc1)N1CCOCC1	i
Cc1cc(C)n(Cc2ccc(C(=O)NCC3Cn4cccc4CN3Cc3ccccc3)o2)n1 (configuration not stated)	5µM*
O=C(C[C@@H]1CCNC[C@@H]1Cc1cc(CSc2ccccc2)on1)NCCN1CCOCC1	-20%
CCN1C(=O)C2(CCN(S(=O)(=O)c3cccc(C)c3)CC2)c2ccccc21	i
O=C1COc2ccc(-c3ccoc3)nc2CN1Cc1ccc(C(F)(F)F)cc1	13µM*
CCN1CCN(c2oc(-c3ccc(COc4ccccc4C)o3)nc2C#N)CC1	-14%
Cn1cc(C(=O)N2CCC(N(Cc3ccccc3)C3CCOCC3)CC2)cn1	i
O=C1NC(=NC2CCCCC2)C2(CCN(Cc3ccccc3)C2)N1c1cc(F)cc(F)c1 (configuration not stated)	1.8µM*
COc1ccc(C(=O)Nc2ccc([C@H]3OCC(=O)N(C)[C@@H]3CO)cc2)cc1	-8%[44.1 µM]
CN(Cc1ccc(F)cc1)CC1CCCCC1	23%[44.1 µM]
O=C(c1cccc2c1CCN2C(=O)C1CC1)N1CCCCC1	-14%
COCCN1CCCCCC(O)c2cc(C(=O)NCCc3c[nH]c4ccccc34)ccc21 (configuration not stated)	5µM*
COc1ccc(CCN2C(=O)O[C@@H]3CN(C(=O)CN)C[C@@H]32)cc1	-2%
SMILES	Pf Dd2 inh
Cc1nc2ncnn2c(C)c1CCC(=O)N1C[C@@H](N)C[C@H]1C(=O)NC(C)C	-8%
COc1cccc(CNC(=O)C2CCN(S(=O)(=O)c3c(C)noc3/C=C/c3cccs3)CC2)c1	6.3µM*
CC(C)Oc1ccc(C(=O)N2CCCN(S(C)(=O)=O)c3ccccc32)cc1	i
CC(C)CCC1=NC2(CCN(C(=O)CCN3CCCCC3=O)CC2)C(=O)N1	-12%
COc1ccc(Cn2c(SCc3ccc(C(=O)NC4CCCC4)cc3)nc3ccncc32)cc1	-13%
COc1ccc(CNC(=O)C(C)n2ccc3cc(S(=O)(=O)N4CCCC4)ccc32)cc1OC (configuration not stated)	i
CC(C)CN1C(=O)c2cccn2CC1C(=O)NCCN1CCOCC1 (configuration not stated)	50%
CN1CCC(Cc2ccc(C(=O)O)cc2)CC1	13%
COc1cccc(CN2C(=O)OC3(CCN(C(C)=O)CC3)C2(C)c2cccnc2)c1 (configuration not stated)	-6%[44.1 µM]
CCOc1ccc(-c2cc3c(=O)n(CCNC(=O)Cc4cccc(F)c4)ccn3n2)cc1	i
CCNc1nc2c(s1)C(c1cccc(F)c1)CC(=O)N2 (configuration not stated)	-19%
CCN1C(=O)c2ccccc2Sc2ccc(NC(=O)Nc3cc(C)cc(C)c3)cc21	-11%
COC1C(=O)N(c2cccc(F)c2)C12CCN(Cc1ccc(F)cc1F)CC2 (configuration not stated)	10µM*
COc1ccc(-c2noc(-c3cccn3CC(=O)Nc3cc(F)ccc3Cl)n2)cc1F	-10%
COc1ncccc1CNC[C@H]1Cn2c(-c3ccc(F)cc3)cnc2CO1	25µM*
COc1ccc(CNC(=O)C(=O)Nc2cccc(C)c2C)cc1	29%
O=C([C@@H]1C[C@H](F)CN1C(=O)c1cccc(Br)c1)N1CCCCC1	43%
CCN(C)C(=O)Cn1ncc(N2CCOC(CCN)C2)cc1=O (configuration not stated)	0%
Cc1ccc2c(c1)c(Cn1cnc(-c3ccccc3)c1-c1cnc[nH]1)nn2C	-21%
O=C(c1cccc(Cl)c1)N1CCN(c2cc(-c3ccccc3)[nH]n2)CC1	i
Cc1ccc2oc([C@H]3CCN(Cc4ccc(N(C)C)cc4)C3)nc2c1	i
Cc1ccc(C(=O)N2CCN(C3CCN(CCc4ccccc4)C3=O)CC2)cc1F (configuration not stated)	10µM*
O=C1CCN(C(=O)c2cccnc2)CCCC(c2nc(-c3ccccc3)no2)CCN1 (configuration not stated)	i
CCOc1ccc(CNC(=O)c2[nH]c3ccccc3c2Sc2ccc(C)cc2)cc1	-5%
CSc1ccc(/C=C/c2nc3ccccc3n2S(=O)(=O)c2cccc(Cl)c2)cc1	i
SMILES	Pf Dd2 inh
CC(C)N[C@H]1C[C@@H](Cc2cc(CO)on2)C1(C)C	-16%[44.1 µM]
CNC(=O)CSc1cn(CC(=O)N2CCCCCC2)c2ccccc12	-24%
COC(=O)c1ccc2nc(C[C@@H]3C[C@@H](C(C)C)[C@H](CNCc4ccc(NC(C)=O)cc4)C=C3C)[nH]c2c1	-7%
CCCn1cc(S(=O)(=O)c2ccccc2)c(=O)c2cc(F)c(N3CCCCCC3)cc21	11µM*
Cn1ncc(N2CCC(CNC(=O)CN3CCOCC3)C2)cc1=O (configuration not stated)	18%
O=C(N[C@@H]1COCC[C@@H]1OCc1ccccc1)c1nc2ncccc2[nH]1	-10%
CC(=O)N1CCc2c(sc3c2c(=O)n(-c2ccccc2)c(=O)n3CC(=O)Nc2cc(C)cc(C)c2)C1	-3%
CCCN[C@H]1C[C@@H](Cc2cc(COc3ccccc3)on2)C1(C)C	i
CN(C)c1ccc(CN2CC[C@H](c3nnc(-c4ccco4)o3)C2)cc1	i
Cc1ccc(NC(=O)Cn2c(CCC(=O)O)ccc2-c2cccs2)cc1	7%
Cc1cc(CNC(=O)C2(C(N)=O)CC2)c2[nH]c(-c3ccccc3)c(C)c2c1	-23%
